The text below walks through data of PMC7862700, “An all-to-all approach to the identification of sequence-specific readers for epigenetic DNA modifications on cytosine”.

What all share (assay): DAPPL (digital affinity profiling via proximity ligation, sequencing); 10 mM Tris-HCl pH 7.5, 50 mM NaCl, 1 mM DTT, 4% glycerol, room temperature, 30 min; GST-TFs on glutathione beads, 16-mer random dsDNA library, 0.1% formaldehyde crosslink after washing; high values mean tight binding
Common to all, as to conditions: protein: recombinant; tags: N-terminal GST; dsDNA, one strand shown

Assay [1] has as its target T1, FLI1 (Homo sapiens, UniProt Q01543 1-452).
T1 sequence: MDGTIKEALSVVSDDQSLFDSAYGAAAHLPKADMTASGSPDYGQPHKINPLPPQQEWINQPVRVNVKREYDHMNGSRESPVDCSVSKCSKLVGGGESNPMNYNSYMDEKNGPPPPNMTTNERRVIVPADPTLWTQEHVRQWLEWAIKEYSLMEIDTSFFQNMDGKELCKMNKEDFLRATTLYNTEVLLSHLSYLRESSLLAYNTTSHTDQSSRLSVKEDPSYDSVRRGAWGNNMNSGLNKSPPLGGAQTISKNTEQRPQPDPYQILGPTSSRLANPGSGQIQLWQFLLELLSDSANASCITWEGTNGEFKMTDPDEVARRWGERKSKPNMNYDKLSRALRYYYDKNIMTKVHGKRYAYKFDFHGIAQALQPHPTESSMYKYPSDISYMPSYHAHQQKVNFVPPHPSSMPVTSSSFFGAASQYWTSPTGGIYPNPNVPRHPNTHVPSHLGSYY
The method, boiled down: (§1)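 GST fusions of human transcription factors were expressed in yeast and captured with glutathione beads. Once given DNA barcodes and pooled alongside a tag-only sample, they were incubated for 30 min at room temperature with 200 nmole of a random double-stranded 16-mer DNA library in Tris/NaCl/DTT/glycerol buffer, then washed, crosslinked (0.1% formaldehyde), proximity-ligated, PCR-amplified and sequenced on an Illumina NextSeq500. The binding signal of each hexamer is its read frequency for a factor divided by its frequency for the tag-only sample.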

Assay [2] concerns the target T2, ELK1 (Homo sapiens, UniProt P19419 1-428).
T2 sequence: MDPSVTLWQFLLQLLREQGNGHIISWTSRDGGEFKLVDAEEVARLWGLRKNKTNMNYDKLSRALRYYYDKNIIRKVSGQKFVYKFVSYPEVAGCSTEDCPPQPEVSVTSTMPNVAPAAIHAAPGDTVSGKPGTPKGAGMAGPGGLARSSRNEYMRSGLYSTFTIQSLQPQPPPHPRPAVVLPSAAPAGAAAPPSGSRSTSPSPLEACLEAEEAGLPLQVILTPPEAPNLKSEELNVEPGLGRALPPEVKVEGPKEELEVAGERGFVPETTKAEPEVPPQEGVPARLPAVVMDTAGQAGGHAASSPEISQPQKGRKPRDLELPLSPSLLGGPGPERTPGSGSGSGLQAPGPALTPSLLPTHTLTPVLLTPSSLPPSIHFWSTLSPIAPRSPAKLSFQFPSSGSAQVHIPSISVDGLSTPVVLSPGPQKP
The method, boiled down: as §1

The target in assay [3] is T3, GABPA (Homo sapiens, UniProt Q06546 1-454).
T3 sequence: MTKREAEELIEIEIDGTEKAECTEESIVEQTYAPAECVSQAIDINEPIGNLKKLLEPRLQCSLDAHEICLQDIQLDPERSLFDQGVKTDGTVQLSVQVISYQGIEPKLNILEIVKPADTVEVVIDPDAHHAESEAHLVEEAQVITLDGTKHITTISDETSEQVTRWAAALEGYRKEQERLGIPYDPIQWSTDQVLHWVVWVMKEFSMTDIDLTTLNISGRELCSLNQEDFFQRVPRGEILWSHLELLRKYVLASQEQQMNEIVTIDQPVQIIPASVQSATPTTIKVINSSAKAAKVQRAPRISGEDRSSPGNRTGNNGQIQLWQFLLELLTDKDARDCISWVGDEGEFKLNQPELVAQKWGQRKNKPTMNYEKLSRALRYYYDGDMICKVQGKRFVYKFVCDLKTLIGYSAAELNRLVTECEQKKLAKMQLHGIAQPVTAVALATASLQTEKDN
The method, boiled down:
as §1

Assay [4] has as its target ELF1 (Homo sapiens, UniProt P32519 1-619). The method, boiled down:
as §1

Assay [5] concerns the target T4, EHF (Homo sapiens, UniProt Q9NZC4 1-300).
T4 sequence: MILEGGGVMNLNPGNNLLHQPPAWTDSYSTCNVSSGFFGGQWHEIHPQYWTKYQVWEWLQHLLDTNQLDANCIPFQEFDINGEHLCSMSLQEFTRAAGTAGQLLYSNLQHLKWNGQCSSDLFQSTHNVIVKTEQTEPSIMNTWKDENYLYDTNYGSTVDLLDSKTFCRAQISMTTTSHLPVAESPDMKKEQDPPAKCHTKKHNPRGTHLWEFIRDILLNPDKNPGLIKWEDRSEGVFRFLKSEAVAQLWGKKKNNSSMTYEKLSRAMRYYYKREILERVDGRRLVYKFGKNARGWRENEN
An outline of the steps: as §1

Assay [6] has as its target SPI1 (Homo sapiens, UniProt P17947 1-270). An outline of the steps:
as §1

Assay [7] addresses SPIB (Homo sapiens, UniProt Q01892 1-262). An outline of the steps: as §1
Assay [8] deals with T5, ELK3 (Homo sapiens, UniProt P41970 1-407).
T5 sequence: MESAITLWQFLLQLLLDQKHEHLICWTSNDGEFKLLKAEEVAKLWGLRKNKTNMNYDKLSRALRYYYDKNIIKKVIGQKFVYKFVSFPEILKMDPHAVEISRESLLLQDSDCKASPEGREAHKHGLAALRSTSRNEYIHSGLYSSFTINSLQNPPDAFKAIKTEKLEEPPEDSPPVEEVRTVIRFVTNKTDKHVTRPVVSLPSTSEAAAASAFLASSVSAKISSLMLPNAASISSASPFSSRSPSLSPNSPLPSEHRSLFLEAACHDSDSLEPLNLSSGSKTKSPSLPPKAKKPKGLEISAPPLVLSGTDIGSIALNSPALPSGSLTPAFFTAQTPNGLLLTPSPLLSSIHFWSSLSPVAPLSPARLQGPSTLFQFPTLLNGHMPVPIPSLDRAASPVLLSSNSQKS
The method, boiled down:
as §1

For assay [9], the target named is T6, FEV (Homo sapiens, UniProt Q99581 1-238).
T6 sequence: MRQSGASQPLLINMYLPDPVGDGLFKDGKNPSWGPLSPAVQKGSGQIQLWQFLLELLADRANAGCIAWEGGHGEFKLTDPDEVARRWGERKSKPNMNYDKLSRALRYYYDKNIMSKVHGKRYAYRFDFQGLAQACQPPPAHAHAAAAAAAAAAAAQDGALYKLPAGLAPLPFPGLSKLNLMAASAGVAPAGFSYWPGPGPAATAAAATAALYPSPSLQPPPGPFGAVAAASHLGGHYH
The method, boiled down: as §1

Assay [10] deals with ETV5 (Homo sapiens, UniProt P41161 1-510). An outline of the steps:
as §1

Assay [11] has as its target T7, SPIC (Homo sapiens, UniProt Q8N5J4 1-248).
T7 sequence: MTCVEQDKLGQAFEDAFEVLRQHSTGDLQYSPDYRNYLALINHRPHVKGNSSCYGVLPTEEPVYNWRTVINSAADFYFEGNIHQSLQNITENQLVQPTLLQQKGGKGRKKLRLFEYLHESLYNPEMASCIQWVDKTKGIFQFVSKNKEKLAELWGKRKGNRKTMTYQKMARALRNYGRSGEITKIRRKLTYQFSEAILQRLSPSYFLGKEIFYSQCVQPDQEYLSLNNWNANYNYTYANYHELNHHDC
An outline of the steps:
as §1

For assay [12], the target named is ELF4 (Homo sapiens, UniProt Q99607 1-663). The method, boiled down: as §1
The target of assay [13] is T8, ELK4 (Homo sapiens, UniProt P28324-2 1-405).
T8 sequence: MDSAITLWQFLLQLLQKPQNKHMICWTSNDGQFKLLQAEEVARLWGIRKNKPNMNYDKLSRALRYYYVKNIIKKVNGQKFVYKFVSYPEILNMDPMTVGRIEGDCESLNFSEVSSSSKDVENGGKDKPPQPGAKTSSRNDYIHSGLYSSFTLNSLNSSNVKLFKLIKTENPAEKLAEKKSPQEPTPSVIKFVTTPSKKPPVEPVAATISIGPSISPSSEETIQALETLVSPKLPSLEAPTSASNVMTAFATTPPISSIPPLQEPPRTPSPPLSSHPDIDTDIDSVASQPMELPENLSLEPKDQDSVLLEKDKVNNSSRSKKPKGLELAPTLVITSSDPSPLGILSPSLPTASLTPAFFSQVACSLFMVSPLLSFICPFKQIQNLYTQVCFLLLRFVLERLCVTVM
The method, boiled down: as §1

The target of assay [14] is T9, ETV2 (Homo sapiens, UniProt O00321 1-342).
T9 sequence: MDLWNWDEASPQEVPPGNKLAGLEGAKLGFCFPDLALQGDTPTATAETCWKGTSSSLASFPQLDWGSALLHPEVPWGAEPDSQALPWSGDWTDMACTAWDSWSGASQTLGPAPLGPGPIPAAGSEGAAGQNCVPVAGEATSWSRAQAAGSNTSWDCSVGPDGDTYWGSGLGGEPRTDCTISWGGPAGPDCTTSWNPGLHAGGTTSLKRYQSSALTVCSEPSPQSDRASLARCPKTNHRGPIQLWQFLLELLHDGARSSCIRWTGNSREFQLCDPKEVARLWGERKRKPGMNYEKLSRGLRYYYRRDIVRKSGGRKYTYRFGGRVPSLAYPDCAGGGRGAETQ
The method, boiled down:
as §1

Assay [15] deals with T10, ELF3 (Homo sapiens, UniProt P78545 1-371).
T10 sequence: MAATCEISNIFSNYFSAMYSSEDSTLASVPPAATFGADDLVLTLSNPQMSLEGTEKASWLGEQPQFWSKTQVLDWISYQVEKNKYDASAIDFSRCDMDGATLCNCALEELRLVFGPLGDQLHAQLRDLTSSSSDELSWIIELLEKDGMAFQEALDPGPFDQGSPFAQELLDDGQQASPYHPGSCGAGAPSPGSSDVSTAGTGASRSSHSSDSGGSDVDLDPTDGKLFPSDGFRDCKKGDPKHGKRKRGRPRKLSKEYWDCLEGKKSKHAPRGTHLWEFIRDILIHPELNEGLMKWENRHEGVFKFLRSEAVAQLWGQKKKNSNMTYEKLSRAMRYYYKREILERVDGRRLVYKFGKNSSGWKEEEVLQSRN
An outline of the steps:
as §1

Assay [16] deals with ETV1 (Homo sapiens, UniProt P50549 1-477). An outline of the steps: as §1
ETV1, sequence (P50549 whole entry): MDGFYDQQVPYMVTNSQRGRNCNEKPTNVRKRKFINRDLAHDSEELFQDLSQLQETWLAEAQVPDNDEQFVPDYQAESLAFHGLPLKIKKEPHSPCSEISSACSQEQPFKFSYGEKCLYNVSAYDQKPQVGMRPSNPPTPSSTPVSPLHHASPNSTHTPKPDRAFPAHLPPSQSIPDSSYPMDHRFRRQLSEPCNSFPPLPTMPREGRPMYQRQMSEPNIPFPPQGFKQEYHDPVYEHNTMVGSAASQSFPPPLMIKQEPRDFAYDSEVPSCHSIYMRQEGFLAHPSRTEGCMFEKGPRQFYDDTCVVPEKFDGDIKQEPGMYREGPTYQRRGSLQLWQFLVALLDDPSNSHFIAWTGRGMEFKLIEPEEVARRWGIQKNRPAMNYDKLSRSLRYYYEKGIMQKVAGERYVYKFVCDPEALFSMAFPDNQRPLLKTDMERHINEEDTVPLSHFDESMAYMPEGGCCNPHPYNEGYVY

ETV5, sequence (P41161 whole entry): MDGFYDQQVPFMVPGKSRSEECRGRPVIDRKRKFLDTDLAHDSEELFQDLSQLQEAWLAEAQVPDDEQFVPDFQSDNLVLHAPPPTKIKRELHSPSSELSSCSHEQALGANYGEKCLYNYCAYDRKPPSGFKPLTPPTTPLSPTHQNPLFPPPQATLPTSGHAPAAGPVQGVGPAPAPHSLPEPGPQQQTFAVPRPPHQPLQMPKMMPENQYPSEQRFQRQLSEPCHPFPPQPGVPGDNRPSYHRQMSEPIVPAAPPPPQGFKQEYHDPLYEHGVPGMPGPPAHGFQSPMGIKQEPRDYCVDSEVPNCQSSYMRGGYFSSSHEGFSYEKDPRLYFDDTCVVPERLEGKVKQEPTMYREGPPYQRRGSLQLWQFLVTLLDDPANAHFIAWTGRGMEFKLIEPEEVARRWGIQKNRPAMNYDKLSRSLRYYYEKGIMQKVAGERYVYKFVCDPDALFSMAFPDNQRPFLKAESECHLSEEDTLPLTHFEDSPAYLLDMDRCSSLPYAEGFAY
SPIB, sequence (Q01892 whole entry): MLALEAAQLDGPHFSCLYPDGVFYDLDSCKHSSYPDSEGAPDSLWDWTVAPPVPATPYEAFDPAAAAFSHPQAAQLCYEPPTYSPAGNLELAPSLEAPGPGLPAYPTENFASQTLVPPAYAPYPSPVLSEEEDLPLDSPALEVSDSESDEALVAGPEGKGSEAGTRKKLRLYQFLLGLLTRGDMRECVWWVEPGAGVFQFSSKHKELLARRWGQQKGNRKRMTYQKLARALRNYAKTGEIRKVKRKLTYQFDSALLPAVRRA
ELF1, sequence (P32519 whole entry): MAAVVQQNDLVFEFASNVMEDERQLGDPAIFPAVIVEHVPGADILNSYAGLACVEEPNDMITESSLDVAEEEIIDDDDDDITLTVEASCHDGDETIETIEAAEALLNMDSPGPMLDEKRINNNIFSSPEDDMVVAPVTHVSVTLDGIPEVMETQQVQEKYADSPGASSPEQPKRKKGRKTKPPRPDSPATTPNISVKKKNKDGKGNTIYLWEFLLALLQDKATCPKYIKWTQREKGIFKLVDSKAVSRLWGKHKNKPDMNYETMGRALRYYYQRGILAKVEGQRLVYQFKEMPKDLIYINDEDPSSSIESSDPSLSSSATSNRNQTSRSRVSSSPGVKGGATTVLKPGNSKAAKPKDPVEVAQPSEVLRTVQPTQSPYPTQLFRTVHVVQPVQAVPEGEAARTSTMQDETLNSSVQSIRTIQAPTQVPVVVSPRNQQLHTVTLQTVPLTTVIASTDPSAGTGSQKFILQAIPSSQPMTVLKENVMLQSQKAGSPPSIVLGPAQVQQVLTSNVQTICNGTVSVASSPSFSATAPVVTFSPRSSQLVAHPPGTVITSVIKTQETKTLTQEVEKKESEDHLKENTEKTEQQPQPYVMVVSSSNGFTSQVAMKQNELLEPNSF
ELF4, sequence (Q99607 whole entry): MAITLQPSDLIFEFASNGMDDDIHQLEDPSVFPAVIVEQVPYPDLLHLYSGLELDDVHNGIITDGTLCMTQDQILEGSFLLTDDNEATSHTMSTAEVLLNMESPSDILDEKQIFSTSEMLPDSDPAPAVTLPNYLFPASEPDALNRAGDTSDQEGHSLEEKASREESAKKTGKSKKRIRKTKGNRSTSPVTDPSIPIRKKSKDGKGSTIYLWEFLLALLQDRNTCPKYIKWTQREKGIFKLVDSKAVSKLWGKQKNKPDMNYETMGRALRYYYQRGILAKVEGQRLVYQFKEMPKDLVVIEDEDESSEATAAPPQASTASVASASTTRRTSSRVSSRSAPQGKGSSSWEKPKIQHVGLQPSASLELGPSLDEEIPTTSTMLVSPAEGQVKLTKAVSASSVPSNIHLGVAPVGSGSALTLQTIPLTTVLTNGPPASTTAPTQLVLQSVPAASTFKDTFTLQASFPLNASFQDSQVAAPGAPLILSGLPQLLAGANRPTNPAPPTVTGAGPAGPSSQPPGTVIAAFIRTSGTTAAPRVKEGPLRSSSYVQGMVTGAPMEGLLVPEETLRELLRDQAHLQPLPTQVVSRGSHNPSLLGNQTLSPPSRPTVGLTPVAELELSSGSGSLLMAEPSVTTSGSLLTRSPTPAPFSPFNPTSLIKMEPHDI

On to CGCCAA, for which the binding signal in assay [1] was 1.03 fold enrichment (6-mer frequency, TF over GST control); in assay [2], 1.02 fold enrichment (6-mer frequency, TF over GST control); in [3] it was 1.03 fold enrichment (6-mer frequency, TF over GST control); in assay [4] it was 1.08 fold enrichment (6-mer frequency, TF over GST control); in [5], 1.04 fold enrichment (6-mer frequency, TF over GST control); in [6], 1.04 fold enrichment (6-mer frequency, TF over GST control). Further, the binding signal in assay [7] was 1.02 fold enrichment (6-mer frequency, TF over GST control); in assay [8] it was 1.06 fold enrichment (6-mer frequency, TF over GST control); in [9] it was 1.05 fold enrichment (6-mer frequency, TF over GST control); in assay [10], 1.02 fold enrichment (6-mer frequency, TF over GST control); in [11], 1.11 fold enrichment (6-mer frequency, TF over GST control); in assay [12], 1.09 fold enrichment (6-mer frequency, TF over GST control). The binding signal in assay [13] is 1.04 fold enrichment (6-mer frequency, TF over GST control); in assay [14], 1.03 fold enrichment (6-mer frequency, TF over GST control); in assay [15], 1.12 fold enrichment (6-mer frequency, TF over GST control).

For the sequence TCACAG, the binding signal in assay [1] was 1.09 fold enrichment (6-mer frequency, TF over GST control); in assay [2], 1.15 fold enrichment (6-mer frequency, TF over GST control); in assay [3] it was 1.1 fold enrichment (6-mer frequency, TF over GST control); in assay [4], 1.06 fold enrichment (6-mer frequency, TF over GST control); in [5], 1.02 fold enrichment (6-mer frequency, TF over GST control); in assay [7], 1.09 fold enrichment (6-mer frequency, TF over GST control). The binding signal is 1.01 fold enrichment (6-mer frequency, TF over GST control) in assay [8]; 1.09 fold enrichment (6-mer frequency, TF over GST control) in assay [9]; 1.07 fold enrichment (6-mer frequency, TF over GST control) in assay [10]; 1.04 fold enrichment (6-mer frequency, TF over GST control) in assay [11]; 1.17 fold enrichment (6-mer frequency, TF over GST control) in assay [12]; 1.04 fold enrichment (6-mer frequency, TF over GST control) in assay [13]. Besides, the binding signal in assay [14] is 1.28 fold enrichment (6-mer frequency, TF over GST control); in assay [15] it was 1.13 fold enrichment (6-mer frequency, TF over GST control); in [16], 1.05 fold enrichment (6-mer frequency, TF over GST control).
